From the supplement of paper PMC12282887
± gives the standard deviation of the averaged measurements.

Experiments:
Assay in all cases: promoter activity interaction Z-score (Lux/OD deviation from empty-vector control); higher = stronger promoter induction by the compound
[1] = test system: E. coli BW25113 acrABp lux reporter
In short: (§1)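 At 37°C, E. coli BW25113 reporter cultures in 40 µl LB Lennox in 384-well plates were read for OD600 and luminescence every 30 min for 12 h. Windows were 0–8 h for wild type and 1–9 h for deletion strains, and wells under 10% of the median growth value were removed. The score is the Z-transformed residual of growth-normalised luminescence against a control fit.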

[2] = test system: E. coli BW25113 micFp lux reporter
In short: as §1

[3] = test system: E. coli BW25113 ompFp lux reporter
In short: as §1

[4] = test system: E. coli BW25113 robp lux reporter
In short: as §1

[5] = test system: E. coli BW25113 soxSp lux reporter
In short: as §1

[6] = test system: E. coli BW25113 tolCp lux reporter
In short: as §1

[7] = 2.6 µg/ml, genetic background: wild type
[8] = 2.6 µg/ml, genetic background: ΔmarA
[9] = 2.6 µg/ml, genetic background: Δrob
[10] = 2.6 µg/ml, genetic background: ΔsoxS
[11] = 5.3 µg/ml, genetic background: wild type
[12] = 5.3 µg/ml, genetic background: ΔmarA
[13] = 5.3 µg/ml, genetic background: Δrob
[14] = 5.3 µg/ml, genetic background: ΔsoxS
[15] = 10.6 µg/ml, genetic background: wild type
[16] = 10.6 µg/ml, genetic background: ΔmarA
[17] = 10.6 µg/ml, genetic background: Δrob
[18] = 10.6 µg/ml, genetic background: ΔsoxS
[19] = 21.1 µg/ml, genetic background: wild type
[20] = 21.1 µg/ml, genetic background: ΔmarA
[21] = 21.1 µg/ml, genetic background: Δrob
[22] = 21.1 µg/ml, genetic background: ΔsoxS

SMILES: CC(=O)N[C@H]1[C@@H](O[C@@H]2O[C@H](CC(O)[C@H]3O[C@@H](n4ccc(=O)[nH]c4=O)[C@H](O)[C@@H]3O)[C@H](O)[C@H](O)[C@H]2NC(=O)/C=C/CC(C)C)O[C@H](CO)[C@@H](N)[C@@H]1O (stereo partly specified) [Tunicamycin]
- promoter activity interaction Z-score [1, 7]: 0.13 ± 0.29
- promoter activity interaction Z-score [1, 8]: -0.0876 ± 0.12
- promoter activity interaction Z-score [1, 9]: -0.143 ± 0.18
- promoter activity interaction Z-score [1, 10]: -0.217 ± 0.36
- promoter activity interaction Z-score [1, 11]: -0.0561 ± 0.2
- promoter activity interaction Z-score [1, 12]: -0.914 ± 0.2
- promoter activity interaction Z-score [1, 13]: -0.22 ± 0.25
- promoter activity interaction Z-score [1, 14]: -0.179 ± 0.21
- promoter activity interaction Z-score [1, 15]: 0.0358 ± 0.052
- promoter activity interaction Z-score [1, 16]: 0.615 ± 0.22
- promoter activity interaction Z-score [1, 17]: -0.243 ± 0.0041
- promoter activity interaction Z-score [1, 18]: -0.426 ± 0.35
- promoter activity interaction Z-score [1, 19]: -0.24 ± 0.063
- promoter activity interaction Z-score [1, 20]: -0.0177 ± 0.64
- promoter activity interaction Z-score [1, 21]: -0.332 ± 0.11
- promoter activity interaction Z-score [1, 22]: -0.769 ± 0.066
- promoter activity interaction Z-score [2, 7]: 0.395 ± 0.012
- promoter activity interaction Z-score [2, 8]: 0.0327 ± 0.17
- promoter activity interaction Z-score [2, 9]: 0.0339 ± 0.11
- promoter activity interaction Z-score [2, 10]: 0.164 ± 0.031
- promoter activity interaction Z-score [2, 11]: 0.157 ± 0.33
- promoter activity interaction Z-score [2, 12]: -0.0548 ± 0.095
- promoter activity interaction Z-score [2, 13]: 0.115 ± 0.13
- promoter activity interaction Z-score [2, 14]: -0.136 ± 0.086
- promoter activity interaction Z-score [2, 15]: -0.104 ± 0.25
- promoter activity interaction Z-score [2, 16]: 0.0656 ± 0.17
- promoter activity interaction Z-score [2, 17]: 0.0163 ± 0.13
- promoter activity interaction Z-score [2, 18]: -0.276 ± 0.12
- promoter activity interaction Z-score [2, 19]: -0.663 ± 0.012
- promoter activity interaction Z-score [2, 20]: -0.0908 ± 0.024
- promoter activity interaction Z-score [2, 21]: -0.359 ± 0.073
- promoter activity interaction Z-score [2, 22]: -0.569 ± 0.028
- promoter activity interaction Z-score [3, 7]: -0.448 ± 0.043
- promoter activity interaction Z-score [3, 8]: -0.515 ± 0.43
- promoter activity interaction Z-score [3, 9]: -0.684 ± 0.075
- promoter activity interaction Z-score [3, 10]: -0.00783 ± 0.5
- promoter activity interaction Z-score [3, 11]: -0.405 ± 0.21
- promoter activity interaction Z-score [3, 12]: -0.484 ± 1.3
- promoter activity interaction Z-score [3, 13]: -0.656 ± 0.73
- promoter activity interaction Z-score [3, 14]: 0.307 ± 0.49
- promoter activity interaction Z-score [3, 15]: -0.305 ± 0.016
- promoter activity interaction Z-score [3, 16]: -0.602 ± 0.0081
- promoter activity interaction Z-score [3, 17]: -0.783 ± 0.28
- promoter activity interaction Z-score [3, 18]: -0.819 ± 0.56
- promoter activity interaction Z-score [3, 19]: -0.675 ± 0.34
- promoter activity interaction Z-score [3, 20]: -0.947 ± 0.57
- promoter activity interaction Z-score [3, 21]: -0.245 ± 0.018
- promoter activity interaction Z-score [3, 22]: -1.09 ± 0.71
- promoter activity interaction Z-score [4, 7]: -0.274 ± 0.39
- promoter activity interaction Z-score [4, 8]: -0.38 ± 0.41
- promoter activity interaction Z-score [4, 9]: -0.03 ± 0.92
- promoter activity interaction Z-score [4, 10]: -0.268 ± 0.31
- promoter activity interaction Z-score [4, 11]: 0.0974 ± 0.18
- promoter activity interaction Z-score [4, 12]: -1.07 ± 0.12
- promoter activity interaction Z-score [4, 13]: 0.0652 ± 0.47
- promoter activity interaction Z-score [4, 14]: 0.323 ± 0.16
- promoter activity interaction Z-score [4, 15]: -0.167 ± 0.13
- promoter activity interaction Z-score [4, 16]: -0.402 ± 0.074
- promoter activity interaction Z-score [4, 17]: -0.108 ± 0.64
- promoter activity interaction Z-score [4, 18]: -0.846 ± 0.13
- promoter activity interaction Z-score [4, 19]: -0.06 ± 0.16
- promoter activity interaction Z-score [4, 20]: 0.217 ± 0.25
- promoter activity interaction Z-score [4, 21]: -0.865 ± 0.29
- promoter activity interaction Z-score [4, 22]: -1.32 ± 0.15
- promoter activity interaction Z-score [5, 7]: -0.153 ± 0.24
- promoter activity interaction Z-score [5, 8]: -0.163 ± 0.076
- promoter activity interaction Z-score [5, 9]: -0.181 ± 0.11
- promoter activity interaction Z-score [5, 10]: -0.281 ± 0.17
- promoter activity interaction Z-score [5, 11]: -0.207 ± 0.12
- promoter activity interaction Z-score [5, 12]: -0.432 ± 0.03
- promoter activity interaction Z-score [5, 13]: -0.396 ± 0.41
- promoter activity interaction Z-score [5, 14]: -0.473 ± 0.0061
- promoter activity interaction Z-score [5, 15]: -0.362 ± 0.15
- promoter activity interaction Z-score [5, 16]: -0.417 ± 0.065
- promoter activity interaction Z-score [5, 17]: -0.286 ± 0.13
- promoter activity interaction Z-score [5, 18]: -0.66 ± 0.33
- promoter activity interaction Z-score [5, 19]: -0.651 ± 0.052
- promoter activity interaction Z-score [5, 20]: -0.805 ± 0.022
- promoter activity interaction Z-score [5, 21]: -0.856 ± 0.24
- promoter activity interaction Z-score [5, 22]: -1.4 ± 0.29
- promoter activity interaction Z-score [6, 7]: 0.117 ± 0.23
- promoter activity interaction Z-score [6, 8]: 0.186 ± 0.86
- promoter activity interaction Z-score [6, 9]: 0.627 ± 0.57
- promoter activity interaction Z-score [6, 10]: -0.42 ± 1.2
- promoter activity interaction Z-score [6, 11]: 0.292 ± 0.33
- promoter activity interaction Z-score [6, 12]: 0.228 ± 1.2
- promoter activity interaction Z-score [6, 13]: 0.351 ± 0.028
- promoter activity interaction Z-score [6, 14]: -0.0491 ± 0.37
- promoter activity interaction Z-score [6, 15]: 0.145 ± 0.28
- promoter activity interaction Z-score [6, 16]: -0.36 ± 0.22
- promoter activity interaction Z-score [6, 17]: 0.607 ± 0.47
- promoter activity interaction Z-score [6, 18]: -0.445 ± 0.3
- promoter activity interaction Z-score [6, 19]: 0.0528 ± 0.23
- promoter activity interaction Z-score [6, 20]: -0.275 ± 0.55
- promoter activity interaction Z-score [6, 21]: -1.04 ± 0.42
- promoter activity interaction Z-score [6, 22]: -0.899 ± 0.71
